From PubChem
Most compounds without a hit are left out; they make up all but 7.6% or so of the library.
MCF10A rereplic: A quantitative high throughput screen for small molecules that induce DNA re-replication in MCF 10a normal breast cells; MCF 10A DNA re-replication, Hoechst nuclear intensity, 48 h; Potency, µM (titrated, usually from 46.1 µM), for the others: at the highest dose activity, positive = re-replication, most hits filed as activators; 350,000 tested, 2.9% active; AID 624296, 2012; also: potency is read from the fitted curve at half-maximal effect; % of control where 0% means no effect; nearly all actives have a fitted effect of over 50% in size
hERG WT inh: qHTS for Inhibitors of KCHN2 3.1: Wildtype qHTS; activity change, % at 1.84 µM; U2OS, BacMam KCNH2, thallium flux FluxOr; active compounds read low; AID 720551, 2013; Voltage-gated inwardly rectifying potassium channel KCNH2 (Homo sapiens), Q12809; 340,000 tested, 0.37% active;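 active = maximum activity change below -70%; inconclusive = maximum activity change between -70% and -50%; inactive = maximum activity change above -50%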; also: % is scaled to controls: 0 for no effect and ±100 for the full control effect
Target sequence (Q12809 whole entry, looked up): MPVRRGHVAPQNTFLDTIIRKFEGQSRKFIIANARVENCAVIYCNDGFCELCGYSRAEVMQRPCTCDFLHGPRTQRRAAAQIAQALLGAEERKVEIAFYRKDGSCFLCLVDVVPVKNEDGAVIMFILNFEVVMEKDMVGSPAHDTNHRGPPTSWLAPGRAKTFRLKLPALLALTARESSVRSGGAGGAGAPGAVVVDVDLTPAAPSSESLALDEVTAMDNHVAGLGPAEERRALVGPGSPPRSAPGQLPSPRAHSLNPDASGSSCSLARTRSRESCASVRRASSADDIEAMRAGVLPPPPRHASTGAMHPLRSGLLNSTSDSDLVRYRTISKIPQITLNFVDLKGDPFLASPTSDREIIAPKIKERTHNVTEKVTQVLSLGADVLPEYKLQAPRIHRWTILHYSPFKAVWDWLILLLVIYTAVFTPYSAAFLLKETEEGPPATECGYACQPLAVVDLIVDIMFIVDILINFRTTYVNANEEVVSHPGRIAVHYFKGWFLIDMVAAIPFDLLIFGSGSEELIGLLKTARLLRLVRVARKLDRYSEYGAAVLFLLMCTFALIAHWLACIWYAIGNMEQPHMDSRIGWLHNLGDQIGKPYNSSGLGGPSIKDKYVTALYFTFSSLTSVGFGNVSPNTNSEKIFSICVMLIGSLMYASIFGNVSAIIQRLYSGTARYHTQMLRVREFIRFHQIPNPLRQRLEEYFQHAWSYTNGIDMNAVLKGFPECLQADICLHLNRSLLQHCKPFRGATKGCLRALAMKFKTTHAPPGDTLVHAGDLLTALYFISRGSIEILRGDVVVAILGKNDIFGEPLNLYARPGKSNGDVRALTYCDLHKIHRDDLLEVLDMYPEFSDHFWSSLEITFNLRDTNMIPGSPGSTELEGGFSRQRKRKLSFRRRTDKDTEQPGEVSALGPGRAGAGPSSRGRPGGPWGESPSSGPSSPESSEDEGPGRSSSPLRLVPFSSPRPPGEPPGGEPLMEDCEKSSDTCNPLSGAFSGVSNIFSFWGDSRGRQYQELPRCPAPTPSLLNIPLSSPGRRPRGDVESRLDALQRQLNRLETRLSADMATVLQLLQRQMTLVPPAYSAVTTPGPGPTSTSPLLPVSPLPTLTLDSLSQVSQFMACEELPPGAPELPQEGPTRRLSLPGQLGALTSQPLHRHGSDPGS
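U2OS cells transduced with wild-type KCNH2 virus are loaded with FluxOr dye for 45 min, and thallium flux is measured in kinetic reads before and after stimulation buffer. Rate constants are normalized to DMSO controls.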
KB-3-1 cytotox: qHTS assay for MDR1-selective chemotherapeutics: Primary screen using the parental adenocarcinoma cell KB-3-1. Potency, µM (series often up to 46.1 µM), hits mostly cytotoxic. 400,000 tested, 1.4% active. KB-3-1 viability, CellTiter-Glo ATP luminescence, 72 h; also: potency is read from the fitted curve at half-maximal effect; % is scaled to controls: 0 for no effect and ±100 for the full control effect; nearly all actives have a fitted effect of over 60% in size
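Cytotoxicity in the drug-sensitive parental line KB-3-1 was scored as loss of CellTiter-Glo luminescence following 72 h incubation with compound. Values come from curve fitting of normalized concentration-response data.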
KB-V1 MDR tox: qHTS assay for MDR1-selective chemotherapeutics: Primary screen using the drug-selected MDR subline cells KB-V1; 400,000 tested, 3.4% active; AID 1347076, 2019; Potency, µM (top dose mostly 46.1 µM), hits mostly cytotoxic; KB-V1 MDR cells viability, CellTiter-Glo, 72 h; also: potency is read from the fitted curve at half-maximal effect; % is scaled to controls: 0 for no effect and ±100 for the full control effect; nearly all actives have a fitted effect of over 60% in size
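In this primary screen, KB-V1 cells overexpressing P-gp are incubated with library compounds (lowest to highest concentration) for 72 h at 37 degrees C before a luminescent ATP viability read.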
KCNH2 3.1 inh: qHTS for Inhibitors of KCHN2 3.1: Mutant qHTS | U2OS KCNH2 3.1, thallium flux FluxOr; active compounds read low | AID 720553, 2013 | activity change, % (tested at about 1.8 µM) | Potassium voltage-gated channel subfamily H member 2, brain isoform KCNH2 3.1 (human) | 340,000 tested, 0.95% active;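 active = maximum activity change below -70%; inconclusive = maximum activity change from -70% to -50%; inactive = maximum activity change above -50%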;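 also: thallium influx rate constant from kinetic fluorescence after stimulation buffer; % is scaled to controls: 0 for no effect and ±100 for the full control effect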
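Channel expression came from 3.1 mutant virus (1.77 x 10^8 /mL) applied to suspended U2OS cells for 4 h. Flux was tracked with FluxOr dye plus Red40 quencher, and kinetic rate constants normalized to controls.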
SW480 rereplic: A quantitative high throughput screen for small molecules that induce DNA re-replication in SW480 colon adenocarcinoma cells; SW480 DNA re-replication, Hoechst DNA content imaging, 48 h; Potency, µM (highest dose often 46.1 µM), for the others: top-dose re-replication activation, usual class: activators; 340,000 tested, 1.8% active; AID 624297, 2012; also: potency is read from the fitted curve at half-maximal effect; % of control where 0% means no effect; nearly all actives have a fitted effect of over 55% in size
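SW480 cells exposed to compounds for 48 hr at 37 C, 5% CO2, then Hoechst-stained 40 min. Nuclear DNA content imaged by fluorescence scanning (405 nm excitation, 500-530 nm emission); re-replication scored as increased high-intensity nuclei.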
* hit, by the source's call. Unless noted, calls follow the shape of the dose curve; as a rule, active = well fitted curve in the direction sought with a large enough effect; inconclusive = small, poorly fitted or top-dose-only effect, or another doubt; inactive = no such curve, though single readings can be large; an effect the other way counts as inactive or inconclusive.

Cc1ccc(Oc2nc3c(c(=O)n(Cc4ccccc4F)c(=O)n3C)n2C)cc1 was read as MCF10A rereplic 2%, hERG WT inh 14, KB-3-1 cytotox inactive, KB-V1 MDR tox 12µM*, KCNH2 3.1 inh 7 and SW480 rereplic -7%.
Screening COc1cc(OC)c(OC)cc1CNC(=O)c1ccc(S(=O)(=O)N2CCCCC2)cc1 returned MCF10A rereplic 1%, hERG WT inh 32, KB-3-1 cytotox inactive, KB-V1 MDR tox 7.3µM*, KCNH2 3.1 inh -9 and SW480 rereplic 3%.
Cn1c(CCN2CCN(c3ccc(F)cc3)CC2)nc2cc(NC(=O)c3ccco3)ccc21 was read as MCF10A rereplic 14%, hERG WT inh 30, KB-3-1 cytotox inactive, KB-V1 MDR tox inactive, KCNH2 3.1 inh -27 and SW480 rereplic -8%.
For O=C(NCCc1nc2ccccc2[nH]1)/C(=C/c1ccc(F)cc1)NC(=O)c1ccco1 the results were MCF10A rereplic 12%, hERG WT inh -72*, KB-3-1 cytotox inactive, KB-V1 MDR tox inactive, KCNH2 3.1 inh 0 and SW480 rereplic -10%.
`Cn1cnc([N+](=O)[O-])c1Oc1cccc2ccccc12` gave MCF10A rereplic 21µM*, hERG WT inh -16, KB-3-1 cytotox 21µM*, KB-V1 MDR tox inconclusive, KCNH2 3.1 inh 12 and SW480 rereplic inconclusive.
Screening COc1ccc(C2CC(c3ccccc3)=NN2C(=O)COC(=O)c2cccc(S(=O)(=O)N3CCOCC3)c2)cc1 (centres undefined) returned MCF10A rereplic -1%, hERG WT inh 1, KB-3-1 cytotox inactive, KB-V1 MDR tox inactive, KCNH2 3.1 inh -4 and SW480 rereplic 5%.
Cc1cc(C(=O)COC(=O)C2=COCCO2)c(C)n1-c1ccccc1 was read as MCF10A rereplic 0%, hERG WT inh 9, KB-3-1 cytotox inactive, KB-V1 MDR tox 13µM*, KCNH2 3.1 inh 15 and SW480 rereplic 0%.
Cc1ccc(C)c(N2CCN(Cc3nnnn3C3CCCCC3)CC2)c1 was read as MCF10A rereplic inconclusive, hERG WT inh 1, KB-3-1 cytotox inactive, KB-V1 MDR tox 23µM*, KCNH2 3.1 inh -20 and SW480 rereplic 14%.
Screening C=CCC[C@H](Cc1ccc(F)cc1)C(=O)OC[C@@H](Cc1c[nH]c2ccccc12)NC(=O)[C@@H](CC=C)CC(=O)N[C@@H](CO)Cc1ccccc1 returned MCF10A rereplic 18µM*, hERG WT inh 3, KB-3-1 cytotox inconclusive, KB-V1 MDR tox inactive, KCNH2 3.1 inh -38 and SW480 rereplic inconclusive.
Screening Cc1ccc(NC(=O)c2ccc(CN3CCc4ccccc4C3)cc2)cc1 returned MCF10A rereplic inconclusive, hERG WT inh 35, KB-3-1 cytotox inactive, KB-V1 MDR tox 4.1µM*, KCNH2 3.1 inh -32 and SW480 rereplic -2%.
`Cc1ccc(Cl)c2sc(NC(=O)C3=COCCO3)nc12` gave MCF10A rereplic inconclusive, hERG WT inh -7, KB-3-1 cytotox inactive, KB-V1 MDR tox inactive, KCNH2 3.1 inh -10 and SW480 rereplic -1%.
For CCOC(=O)CNC(=O)N(C)[C@H]1C[C@H]2c3[nH]c4ccccc4c3CCN2C(=O)[C@H]1[C@H](C)O the results were KB-3-1 cytotox inactive and KB-V1 MDR tox inactive.
COc1ccc(OCC(=O)Nc2ccc(OC)c(S(=O)(=O)N3CCCCC3)c2)cc1 was read as MCF10A rereplic inconclusive, hERG WT inh -6, KB-3-1 cytotox 21µM*, KB-V1 MDR tox inactive, KCNH2 3.1 inh 21 and SW480 rereplic 16µM*.
Screening Cn1ncc2c(Nc3ccc(Cl)c(Cl)c3)ncnc21 returned MCF10A rereplic 21%, hERG WT inh -10, KB-3-1 cytotox inactive, KB-V1 MDR tox inactive, KCNH2 3.1 inh -4 and SW480 rereplic -2%.
`N#CC1=C(N)Oc2cc(O)ccc2C1c1ccccc1` (centres undefined) gave MCF10A rereplic inconclusive, hERG WT inh -3, KB-3-1 cytotox inconclusive, KB-V1 MDR tox 18µM*, KCNH2 3.1 inh 6 and SW480 rereplic 4%.
O=C(COc1ccc(Cl)cc1)Nc1nc(-c2cccs2)cs1 was read as MCF10A rereplic 13µM*, hERG WT inh 4, KB-3-1 cytotox inactive, KB-V1 MDR tox inactive, KCNH2 3.1 inh 15 and SW480 rereplic -2%.
`O=C(Nc1ccc(N2CCN(c3ncccc3C(F)(F)F)CC2)nc1)c1cccs1` gave MCF10A rereplic inconclusive, hERG WT inh 2, KB-3-1 cytotox 16µM*, KB-V1 MDR tox 18µM*, KCNH2 3.1 inh -2 and SW480 rereplic 0%.
`O=c1c(-c2nnc(SCc3ccc(Cl)cc3Cl)o2)cccn1Cc1ccccc1` gave MCF10A rereplic 7%, hERG WT inh -4, KB-3-1 cytotox inconclusive, KB-V1 MDR tox 2.9µM*, KCNH2 3.1 inh -26 and SW480 rereplic 0%.
Screening O=C(NCCCn1ccnc1)c1cc2ccccc2oc1=O returned MCF10A rereplic 3%, hERG WT inh 5, KB-3-1 cytotox inactive, KB-V1 MDR tox inactive, KCNH2 3.1 inh 5 and SW480 rereplic -6%.
`COc1ccc(C(=O)/C=C/C(=O)N(Cc2ccccc2OC)C(C(=O)NC2CCCCC2)c2ccncc2)c(O)c1` (centres undefined) gave MCF10A rereplic inconclusive, hERG WT inh 0, KB-3-1 cytotox inconclusive, KB-V1 MDR tox inconclusive, KCNH2 3.1 inh 1 and SW480 rereplic 11%.
Screening O=C(O)c1ccc(C2NCC(c3ccccc3Cl)c3c2[nH]c2ccccc32)cc1 (centres undefined) returned MCF10A rereplic 0%, hERG WT inh 2, KB-3-1 cytotox inactive, KB-V1 MDR tox inactive, KCNH2 3.1 inh -5 and SW480 rereplic 1%.
For CC(=O)Nc1ccc(-c2nnc(SCC(=O)Nc3ccc4c(c3)oc3ccccc34)n2C)cc1 the results were MCF10A rereplic 6%, hERG WT inh -2, KB-3-1 cytotox inactive, KB-V1 MDR tox inactive, KCNH2 3.1 inh -4 and SW480 rereplic 12%.
`CCn1c2ccccc2c2cc(NC(=O)c3cccc([N+](=O)[O-])c3C)ccc21` gave MCF10A rereplic 18µM*, hERG WT inh -8, KB-3-1 cytotox inconclusive, KB-V1 MDR tox inconclusive, KCNH2 3.1 inh 3 and SW480 rereplic 10µM*.
For COc1ccc(OC)c(C2=Nn3c(nnc3-c3ccncc3)SC2)c1 the results were MCF10A rereplic -3%, hERG WT inh 11, KB-3-1 cytotox inactive, KB-V1 MDR tox inactive, KCNH2 3.1 inh -4 and SW480 rereplic inconclusive.
